# Experimental data published in PubChem BioAssay (NCI).
# The panel holds about 79,000 compounds, 15% with a hit somewhere; the sample as a whole holds those more often. Unmarked numbers belong to inactive results. The source made the active and inactive calls. Rule as the data show it: active = growth inhibition above about 70%; inactive = the rest.
# Tests used:
# [1] = NCI Yeast Anticancer Drug Screen. Data for the rad50 strain (AID 155);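 also: 0% = growth of vehicle-only cultures of the same strain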; conditions: S. cerevisiae rad50 strain growth inhibition; at 50.0 µM; hits give high values
# In short: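 Cells are treated with compound, grown, and their growth is then scored against vehicle-only cultures of the same repair-deficient yeast strain.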
# [2] = NCI Yeast Anticancer Drug Screen. Data for the mec2-1 strain (AID 157); conditions: S. cerevisiae mec2-1 strain, at 50.0 µM, hits give high values
# In short: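 Growth inhibition is read against vehicle-treated controls after compound exposure of the mec2-1 yeast strain, which is defective in DNA damage repair or cell cycle control.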
# [3] = NCI Yeast Anticancer Drug Screen. Data for the sgs1 mgt1 strain (AID 161);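 also: 0% = growth of cultures given vehicle only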; conditions: S. cerevisiae sgs1 mgt1 strain, at 50.0 µM, hits give high values
# In short: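 Yeast cells carrying a defined DNA-repair defect were exposed to test compounds. Growth inhibition was measured relative to vehicle-treated controls.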
# [4] = NCI Yeast Anticancer Drug Screen. Data for the cln2 rad14 strain (AID 165);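 also: 0% = growth equal to vehicle treated cultures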; conditions: S. cerevisiae cln2 rad14 strain, at 50.0 µM, hits give high values
# In short: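 Growth inhibition, relative to vehicle-treated controls, is the read-out. The test organism is a yeast strain with defined genetic alterations, cln2 rad14.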
# [5] = NCI Yeast Anticancer Drug Screen. Data for the bub3 strain (AID 167); conditions: S. cerevisiae bub3 mutant strain, at 50.0 µM, hits give high values
# In short: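 Part of a panel of yeast mutants defective in DNA damage repair or cell cycle regulation. Each strain is grown with compound, and inhibition is calculated relative to solvent-treated cultures.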
# [6] = NCI Yeast Anticancer Drug Screen. Data for the mlh1 rad18 strain (AID 175); conditions: S. cerevisiae mlh1 rad18 strain growth inhibition; at 50.0 µM; hits give high values
# In short: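 Cells of a genetically altered yeast strain, deficient in DNA damage repair, were treated with compound. Their growth was then compared with that of vehicle-treated cultures to give inhibition.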
Structure (SMILES),growth inhibition [1],growth inhibition [2],growth inhibition [3],growth inhibition [4],growth inhibition [5],growth inhibition [6]
CCCCCCCCCCCOc1ccc(Cl)cc1Cl,10.4%,16.5%,8.75%,-4.05%,30.2%,12.2%
O=S1(=O)CC(Cl)C(I)C1 (configuration not stated),99.4% (active),99.7% (active),99.5% (active),98.8% (active),99.5% (active),99.2% (active)
CCOC(=O)/C(C#N)=C(O)/C(=C\c1ccc(Br)cc1)NC(=O)c1ccccc1,-29.9%,-12.9%,-24.2%,13.2%,-4.25%,-15.1%
O=C1OC(=O)C2=C1C1C=CC2CC1,3.4%,-7.05%,3%,0%,-9.05%,13.4%
O=C1CCC(c2nc3ccccc3[nH]2)N1Cc1cccs1 (configuration not stated),-29.4%,-37.1%,-10.2%,-21.9%,-6.85%,-8.55%
CC(C)Cc1cn(O)c2nc(=N)nc(N)c-2n1,4.95%,-5.6%,-1.7%,-13.6%,5.8%,4%
CC(Cl)CN1c2ccccc2Sc2ccc(Cl)cc21 (configuration not stated),33%,-5.4%,2.35%,23%,5.35%,16.8%
COC1=C(OC)C(=O)C(COC2CCCCO2)=CC1=O (configuration not stated),-4.9%,-1.45%,8.75%,87.5% (active),10.6%,-6.65%
O=P(c1ccccc1)(c1ccccc1)N1CC1c1ccccc1 (configuration not stated),8.95%,12.9%,3.2%,-3.45%,4.6%,10.1%
O=C(O)c1ccccc1C(=O)c1ccccn1,-4%,-31.8%,-5.9%,10.6%,-17.2%,-15.2%
CCOc1cccc2c1N[S@@](=O)S2,4.85%,-26.7%,11.5%,16.2%,7.8%,33.6%
O=C1O/C(=C(\Br)c2cccc3ccccc23)c2ccccc21,-18.1%,-30.4%,-34%,11.2%,-27.6%,-18.3%
CC(=O)OCC1OC(n2c(C)c(C(C)=O)c(-c3cccc4ccccc34)c(C#N)c2=S)C(OC(C)=O)C(OC(C)=O)C1OC(C)=O (configuration not stated),25.1%,22.4%,48%,22.1%,32.3%,33.9%
O=C(O)C1Cc2c([nH]c3ccccc23)C(CCCCO)N1 (configuration not stated),-31.6%,-7.85%,-15.9%,-15.4%,-26.4%,-11.3%
COc1ccc(C2NCCCC2c2ccccc2)cc1 (configuration not stated),-46.3%,-29.4%,-2.65%,14.8%,-40.2%,-11.1%
Cn1cnc2cc3c(cc2c1=O)nc1n3CCCC1,-1.7%,-2.5%,-12.6%,-12.4%,-6.75%,-6.8%
CCOC(=O)/C(C#N)=C/c1ccc(-c2cc(C(F)(F)F)cc(C(F)(F)F)c2)o1,-17.9%,-7%,-8%,-15.4%,-2.5%,-0.8%
Cc1ccc([N+](=O)[O-])cc1NC(=O)C(=O)Cc1occc(=O)c1O,-12.6%,-6%,0.65%,-3.45%,-8.85%,-6.95%
CN(C)c1ccc(/C=N/N=C2\C(=O)Nc3c(Cl)cc(Cl)cc32)cc1,25.2%,-0.25%,56.8%,43.1%,43.5%,78.8% (active)
NC1=C(Br)C(=O)c2[nH]c(=O)[nH]c(=O)c2C1=O,18.8%,7.6%,24.4%,-4%,7.15%,20.6%
CCOc1ccccc1N1C(=O)CSC1=S,15.2%,14.2%,51.2%,-14%,48.9%,30.2%

Structure (SMILES),growth inhibition [1],growth inhibition [2],growth inhibition [3],growth inhibition [4],growth inhibition [5],growth inhibition [6]
Cc1cncc(C)c1P(=O)(O)O,-10.3%,-6.1%,-9.05%,-19.8%,3.55%,3.65%
O=C(Nc1ccccc1[N+](=O)[O-])OCc1ccccc1,-10.7%,10.4%,13.5%,10.1%,1.6%,8.2%
N#CC(CC(=O)O)=C(c1ccccc1)c1ccccc1,-6.75%,-22.2%,-20.5%,11.7%,-50.8%,8.95%
COc1ccc(-c2coc3c4c(c(CC=C(C)C)c(O)c3c2=O)OC(C)(C)C=C4)cc1OC,29.9%,13.8%,10.9%,37.7%,4.1%,16.8%
CN(C)c1ccc2oc3ccccc3c2c1,-4.5%,-4.5%,-21.4%,-23.9%,5.35%,-26.4%
CC[N+](C)(CC)CCOc1ccc(Cc2nc3c([nH]2)c(=O)n(C)c(=O)n3C)cc1,8.15%,5.9%,13.8%,-4.4%,-9.6%,19.6%
O=Cc1c2cnc(c1O)CSCCCCSC2,-9.2%,-3.8%,-10.8%,-45.2%,-16.4%,-1.8%
CCC[N+](C)(C)C,5.65%,-28.2%,-1.15%,6.4%,1.6%,-5.45%
COC(=O)CCSC(=S)NCc1ccccc1,-14.4%,-30.1%,-20%,-222%,-3.45%,-12.7%
COc1ccc(NC(=O)C2C(=O)N(c3ccc(OC)cc3)C(=O)/C2=N\N)cc1 (configuration not stated),11.6%,-19.4%,-2.9%,-57.6%,19.4%,3.35%
CC1CCC2C(C)C3C(CC4C5CC=C6CC(O)CCC6(C)C5CCC43C=O)N2C1 (configuration not stated),30.3%,19.9%,24.9%,16.6%,3.9%,19.4%
Nc1nnnn1NC(=O)NCCCl,-43.7%,-38.7%,-35.9%,-18.4%,-27.4%,-26.5%
CCCCCC(O)C(C)C (configuration not stated),1.5%,-2.55%,-8.65%,-36.8%,15.7%,6.8%
CCCc1c(-c2ccccc2)nc(N)nc1-c1nc(N)nc(-c2ccccc2)c1CCC,-1.75%,-10.7%,-12.4%,9.4%,-2.25%,-1.4%
O=C1C=C(c2ccccc2)C(O)(c2ccccc2)/C1=C/C=C/c1ccccc1 (configuration not stated),-3.55%,-14.1%,6.5%,-12.2%,-5.2%,-8.35%
CC(=O)O[C@H]1[C@@H]2[C@@H]3[C@@H](C[C@H]1C)[C@@H](C)CO[C@@]1(C)CC/C=C(/C)C[C@@H]2O[C@@H]31,-3.9%,-1.75%,0.15%,-19.1%,-12.8%,-8.95%
OC1CCCSC1 (configuration not stated),18.1%,-15.9%,12.8%,4.75%,16.6%,27.9%
CC(=O)CC1CCCC1,19.4%,0.6%,19.9%,15.9%,5.3%,17.9%
CNC(=O)Sc1ccc(C)c([N+](C)(C)C)c1,10.1%,5.6%,9%,-9.6%,18.1%,18.5%
O=C(O)C1(N(CCO)CCO)CCCC1,-15.6%,-11.7%,3.4%,-35.3%,-11.2%,-1.65%
Cc1nc(N)nc2c1ncn2CCO,14.6%,16.1%,9.6%,-4.25%,24.9%,9.85%
